POLH inh: qHTS for Inhibitors of Polymerase Eta; DNA polymerase eta (Homo sapiens), Q9Y253; recombinant Pol eta, fluorescent DNA replication assay; Potency, µM (highest dose often 114 µM), for inactives: at the top dose activity change, negative = inhibition, hits mostly inhibitors; 1.2% of 390,000 active; AID 588591, 2011; also: % is scaled to controls: 0 for no effect and ±100 for the full control effect
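Pol eta (10 nM) was preincubated with compounds for 15 min at room temperature, after which fluorescent replication substrate (50 nM final) was added to start the reaction. Fluorescence was read kinetically at 0 and 10 min.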
Pol iota inh: qHTS for Inhibitors of Polymerase Iota. Pol iota fluorescent replication assay, 10 min. 1% of 390,000 active. Potency, µM (top dose mostly 115 µM), for inactives: at the highest dose activity, negative = inhibition, most hits filed as inhibitors
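Pol iota at 10 nM preincubated 15 min with compounds at room temperature; reaction started with fluorescent substrate, 50 nM final. Fluorescence read kinetically at 0 and 10 min; buffer-only wells as negative control.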
Pol kappa inh: qHTS for Inhibitors of Polymerase Kappa | DNA polymerase kappa (Homo sapiens), Q9UBT6 | purified Pol kappa, fluorescent DNA synthesis assay, 10 min | Potency, µM (top dose mostly 107 µM), for the others: at the highest dose activity, negative = inhibition, most hits filed as inhibitors | 0.53% of 400,000 active | AID 588579, 2011; also: % is scaled to controls: 0 for no effect and ±100 for the full control effect
Target sequence (Q9UBT6 whole entry, looked up): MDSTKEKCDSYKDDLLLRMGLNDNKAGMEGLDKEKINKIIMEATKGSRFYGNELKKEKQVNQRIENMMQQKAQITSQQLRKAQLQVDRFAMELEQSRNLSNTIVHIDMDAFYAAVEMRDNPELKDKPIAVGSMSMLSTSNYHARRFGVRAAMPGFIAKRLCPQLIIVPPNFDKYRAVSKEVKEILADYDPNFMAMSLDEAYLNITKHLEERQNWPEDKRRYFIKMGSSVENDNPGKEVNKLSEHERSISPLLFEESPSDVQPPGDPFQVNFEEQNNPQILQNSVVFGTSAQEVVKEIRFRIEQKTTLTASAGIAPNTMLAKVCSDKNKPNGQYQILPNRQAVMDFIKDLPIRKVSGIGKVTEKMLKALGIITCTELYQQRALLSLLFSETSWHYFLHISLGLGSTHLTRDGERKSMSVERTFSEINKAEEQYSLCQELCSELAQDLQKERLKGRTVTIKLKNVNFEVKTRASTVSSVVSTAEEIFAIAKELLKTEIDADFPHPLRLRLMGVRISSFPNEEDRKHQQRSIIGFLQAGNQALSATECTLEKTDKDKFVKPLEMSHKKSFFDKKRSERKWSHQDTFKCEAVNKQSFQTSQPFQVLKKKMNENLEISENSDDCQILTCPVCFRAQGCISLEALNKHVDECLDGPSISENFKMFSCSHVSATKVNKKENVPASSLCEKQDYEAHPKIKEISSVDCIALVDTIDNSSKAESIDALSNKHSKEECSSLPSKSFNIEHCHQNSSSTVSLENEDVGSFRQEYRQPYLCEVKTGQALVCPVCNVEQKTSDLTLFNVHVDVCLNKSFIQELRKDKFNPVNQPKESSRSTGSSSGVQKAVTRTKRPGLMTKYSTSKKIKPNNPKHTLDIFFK
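Activity was followed as the change in fluorescence between reads at 0 and 10 min after starting the reaction with 50 nM substrate. Beforehand, 10 nM polymerase had been preincubated with compound for 15 min at room temperature.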
GCN5L2 inh: qHTS Assay for Inhibitors of GCN5L2; GCN5L2 HAT assay, ThioGlo1 CoA-SH fluorescence; Potency, µM (highest dose often 58.9 µM), without a hit: at the top dose activity change, negative = inhibition, most hits filed as inhibitors; 0.21% of 390,000 active; AID 504327, 2011; also: % is scaled to controls: 0 for no effect and ±100 for the full control effect
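Fluorescence readout, Ex340nm/Em540nm: ThioGlo1 (50uM final) reacts with free CoA thiol released as 20nM GCN5L2 acetylates H3(1-25) peptide (75uM) using acetyl-CoA (70uM). Compound and enzyme sat 15 min beforehand; 20 min room-temperature reaction.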
Pol beta inh: qHTS Assay for Inhibitors of DNA Polymerase Beta. Pol beta primer extension/strand displacement, fluorescence kinetic. Potency, µM (top dose mostly 114 µM), for inactives: at the highest dose activity change, negative = inhibition, hits mostly inhibitors. 1.3% of 340,000 active. AID 485314, 2010; also: % is scaled to controls: 0 for no effect and ±100 for the full control effect
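Kinetic readout of DNA synthesis with strand displacement by Pol beta. Compound and 10 nM enzyme sit 15 min at room temperature; 50 nM substrate starts the reaction, read immediately and at 10 min.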
GLS inhibitor: qHTS for Inhibitors of Glutaminase (GLS) | Glutaminase kidney isoform, mitochondrial (Homo sapiens), O94925 | GLS enzymatic activity, qHTS titration | Potency, µM (titrated, usually from 45.5 µM), without a hit: at the top dose activity change, negative = inhibition, actives largely listed as inhibitors | 0.21% of 410,000 active | AID 624170, 2012; also: % is scaled to controls: 0 for no effect and ±100 for the full control effect
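Glutamate formation by hKGA was monitored fluorometrically using coupled glutamate oxidase, HRP and Amplex Red. Substrate was added as 1 mM L-glutamine solution; incubation was 30 min at RT after an initial read.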
* hit, by the source's call; ? = inconclusive; / = no result shown; [ ] = another dose, or the depositor's remark. Sampled rows, rich in hits. Any-hit rate of the full collection: about 2.4%. Calls follow the shape of the dose curve; as a rule, active = well fitted inhibition curve with a large enough effect; inconclusive = small, poorly fitted or top-dose-only effect, or another doubt; inactive = no such curve, though single readings can be large or run the other way. Potency is read from the fitted curve at half-maximal effect.

SMILES | POLH inh | Pol iota inh | Pol kappa inh | GCN5L2 inh | Pol beta inh | GLS inhibitor
Cc1cccc2sc(NNC(=O)c3cc(=O)c4ccccc4o3)nc12 | -16.1% | 1.9% | -4.4% | -8.9% | 1.8% | -0.4%
COc1ccccc1OCC(=O)OCC(=O)Nc1sccc1C(N)=O | 25.1µM* | ? | -31.7% | -7.1% | ? | 1.7%
CCCCCCCCCCCCCCCCCCc1ccc(C(=O)/C=C\C(=O)O)cc1 | / | / | 12.6µM* | 2.82µM* | / | /
Cc1ccc2oc(-c3ccc(C)c(NC(=O)COc4ccc(Cl)cc4)c3)nc2c1 | / | 9.4% | 9.9% | / | / | /
CCc1ccc(NC(=O)C(C)Sc2nc(-c3ccco3)c(C#N)c(=O)[nH]2)cc1 (stereo unspecified) | 17.8µM* | ? | -38.8% | -11.5% | -17.3% | 20µM*
Cc1cc(C)nc(NC(=O)c2cnc3sccn3c2=O)n1 | -14.6% | 11.7% | -5.0% | -1.0% | -24.3% | -9.8%
CCCCC1(C)OC(=O)C(=Cc2ccc(SC)cc2)C(=O)O1 (stereo unspecified) | -7.8% | 60.0% | -17.2% | -8.8% | ? | 28.8%
O=C(/C=C/c1ccc(F)cc1)NCc1ccco1 | ? | ? | -33.9% | -5.3% | 56.2µM* | -16.4%
Nc1nc(-c2ccc(C(=O)O)cc2)cs1 | -10.1% | 86.2% | -10.6% | -4.9% | 24.8% | 0.8%
CCCC(=O)C1=C(c2ccc(C)cc2)N(C(=O)CCC)n2cnnc2S1 | -14.3% | ? | 1.2%[60.1 µM] | -9.4% | -16.0% | 3.4%
CCN(CC)CCNC(=O)c1cc2c(-c3cccc(OC)c3)nn(C)c2s1 | -10.4% | ? | 14.3% | -14.7% | 70.8µM* | -3.8%
O=C1C=C(Nc2ccc(O)cc2)C(=O)c2ccccc21 | ? | 39.0% | -4.4% | 1.7% | 0.6% | ?
O=C1NNC(c2ccccc2)=N/C1=C\c1ccco1 | ? | ? | -40.6% | -16.3% | 10µM* | ?
COc1cccc(N2CC(C(=O)Nc3nnc(SCc4cccnc4)s3)CC2=O)c1 (stereo unspecified) | ? | ? | -7.9% | -2.9% | 25.1µM* | 10.9%
COc1ccc(-c2nc3c(C#N)c[nH]n3c2NC2CCCC2)c(OC)c1 | -17.4% | 38.5% | -8.8% | -7.7% | -1.1% | 12.6µM*
C=CCSc1nnc(-c2nnc(SCC=C)n2-c2ccccc2)n1-c1ccccc1 | -8.0% | 6.8% | -1.0% | 31.6µM* | 17.5% | -14.1%
CCC(c1nnnn1C1CCCC1)N1CCN(c2ccccc2F)CC1 (stereo unspecified) | -9.2% | 5.8% | 3.3% | -3.1% | -26.8% | -5.3%
Cc1c(Cl)c([N+](=O)[O-])nn1CC(=O)NC1CCCCC1 | -6.8% | 4.2% | -1.8% | ? | 4.2% | 18.2%
CC1=C(c2ccc(C)c(C)c2)S(=O)(=O)N=C1N1CCC(C(=O)Nc2ccc(Cl)cc2)CC1 | -11.4% | ? | -3.4%[60.1 µM] | -10.1% | -26.3% | -14.1%
CC(=O)Nc1cccc(-n2nnc(SCC(=O)Nc3ccc(F)c(Cl)c3)n2)c1 | ? | 79.4µM* | -6.6% | -13.9% | ? | 13.9%
CC1(C)SC2C(NC(=O)C(C(=O)O)c3ccccc3)C(=O)N2C1C(=O)O (stereo unspecified) | / | / | -4.7%[60.1 µM] | 8.9% | / | ?
CCc1ccc2nc3nc(C)cc(C)c3c(N)c2c1 | 1.7% | ? | -10.1% | -5.3% | ? | -10.8%
NC(=O)c1ccsc1NC(=O)COC(=O)CNC(=O)c1cccc([N+](=O)[O-])c1 | 35.5µM* | ? | -22.6% | -3.8% | / | -14.5%
COc1ccc2oc(C(=O)OCC(=O)NCc3ccco3)c(C)c2c1 | 50.1µM* | ? | -25.6% | -7.0% | / | -9.2%
Cc1cc(Br)ccc1SCC(=O)OC/C(O)=C(\C#N)c1nc2ccccc2[nH]1 | -10.7% | 33.5% | 0.6% | 4.6% | 3.2% | 3.8%
SMILES | POLH inh | Pol iota inh | Pol kappa inh | GCN5L2 inh | Pol beta inh | GLS inhibitor
CC[N+](CC)(CC)c1ccc(/C=C/c2ccnc3ccccc23)cc1 | / | ? | 44.7µM* | / | / | /
O=C(CCNC(=O)c1ccc(Br)cc1)NCc1ccco1 | -12.0% | -17.8% | 1.0% | -5.5% | / | -10.9%
COc1cccc2c1-c1c(O)cccc1C2=O | -3.4% | ? | -18.6% | -24.3% | -26.9% | -1.1%
COc1ccc(NC(=O)/C(Cl)=C(/Cl)S(=O)Cc2ccccc2)cn1 (stereo unspecified) | -15.9% | 31.6µM* | -12.3% | 2.2% | 19.5% | -8.5%
CCCCOCc1cc(CN2CCN(c3cccc(Cl)c3)CC2)c(O)c2ncccc12 | / | 33.9% | 7.8% | 20µM* | 15.5% | -14.8%
Cc1cnc(NC(=O)C2COc3ccccc3O2)s1 (stereo unspecified) | ? | ? | ? | 1.0% | 50.1µM* | -2.6%
N#CC1=C2SCN(C3CCCCC3)CN2C(=O)CC1c1ccc(Cl)cc1 (stereo unspecified) | ? | ? | -31.4% | ? | ? | -7.8%
O=C(/C=C/c1ccco1)NCCc1ccc(F)cc1 | ? | 20µM* | -40.5% | -9.5% | 25.1µM* | -28.9%
O=C(C1CCC1)N1CCc2cc(S(=O)(=O)NC3CCCc4ccccc43)ccc21 (stereo unspecified) | -4.7% | 17.5% | -0.9% | -12.2% | 1.0% | -5.2%
COc1cc(/C=C/C(=O)O)cc(S(=O)(=O)NCCCO)c1OC | -7.0% | 21.1% | -4.1% | 19.5% | 26.0% | 12.3%
Cc1nn(-c2ccc(F)cc2)c2nc(N)c(C#N)c(-c3ccc(O)c(O)c3)c12 | ? | 72.8% | -24.6% | -1.1% | ? | ?
O=C1C[C@@H](c2ccc(O)c(O)c2)Oc2c1ccc(O[C@@H]1O[C@H](CO)[C@@H](O)[C@H](O)[C@H]1O)c2O | / | / | 2.67µM* | -16.7% | / | /
CC(C)OCCCNC(=O)c1cc(S(=O)(=O)N2CCc3ccccc32)cn1C | -25.4% | 36.9% | 0.3% | 0.794µM* | 14.3% | 0.7%
CCCCNC(=O)c1cccc(-n2c(C)nc3cccnc32)c1 | -15.7% | 17.8% | -8.0% | 0.6% | -2.9% | 5.4%
O=C(C=Cc1ccccc1)CC(c1ccccc1)N1CCOCC1 (stereo unspecified) | ? | 20µM* | -9.2% | / | / | 4.0%
Cc1ccc(-c2ccccc2NC(=O)CS(=O)CC(=O)Nc2ccc(C)c(Cl)c2)o1 (stereo unspecified) | -2.1% | ? | -18.1% | -4.1% | -2.6% | -5.4%
COC(=O)c1sc(N)c(C(=O)OC)c1COC(=O)CCNS(=O)(=O)c1ccc(C)cc1 | ? | 89.1µM* | -9.4% | -2.0% | 9.6% | 3.3%
CN(C)c1ccc(/C=C/c2ccnc3ccc(N)cc23)cc1 | / | 14.5% | -2.4% | / | / | /

Source: PubChem BioAssay
